Some structures have more than one record in an assay (separate samples or runs), and their calls can disagree. The source made the active and inactive calls. The calls were made as follows: active = hit-call score of the fitted dose curve at least 0.9, where 1 is the maximum; inactive = score below 0.9.
molecular target: Transcription factor E2F1 (Homo sapiens) (UniProt Q01094); assay: ATG_E2F_CIS: Attagene CIS-FACTORIAL HepG2 Assay for human E2F Transcription Factor 1 (AID 2282935); conditions: HepG2 Attagene cis-reporter, E2F reporter RNA transcripts; actives raise or lower the signal
Sequence (Q01094 whole entry, looked up): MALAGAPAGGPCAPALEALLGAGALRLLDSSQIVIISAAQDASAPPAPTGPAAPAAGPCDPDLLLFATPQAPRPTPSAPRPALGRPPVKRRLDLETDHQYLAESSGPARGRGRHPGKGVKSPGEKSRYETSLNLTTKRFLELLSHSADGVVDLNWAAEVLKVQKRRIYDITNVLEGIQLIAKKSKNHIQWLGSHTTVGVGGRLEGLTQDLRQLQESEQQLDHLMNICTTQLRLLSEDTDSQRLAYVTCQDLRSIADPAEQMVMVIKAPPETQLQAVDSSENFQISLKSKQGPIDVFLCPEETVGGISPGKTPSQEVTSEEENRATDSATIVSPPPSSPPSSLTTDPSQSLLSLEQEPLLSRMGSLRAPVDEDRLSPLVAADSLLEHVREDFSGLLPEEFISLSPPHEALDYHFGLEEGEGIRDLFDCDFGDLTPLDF
Procedure, shortened: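 Gain or loss of reporter transcript, fitted against DMSO, reflects E2F1-driven transcription. Transiently transfected HepG2 dosed 24 h before RNA isolation. Quantified by fluorescent RT-PCR products separated by capillary electrophoresis.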

Row | Compound | outcome | AC50
1 | CCCCC(CC)COC(=O)CCCCC(=O)OCc1ccccc1 (stereo not drawn) | inactive | 
2 | FC(F)(I)C(F)(F)C(F)(F)C(F)(F)C(F)(F)C(F)(F)I | inactive | 
3 | Cc1oc(-c2ccccc2)nc1CCOc1ccc(C[C@H](Nc2ccccc2C(=O)c2ccccc2)C(=O)O)cc1 | inactive | 
4 | CN1CCC[C@H]1c1cccnc1 | inactive | 
5 | COCC(C)OCC(C)O (stereo not drawn) | inactive | 
6 | CN1CCN(c2ccccc2/C=C2\SCCN(c3ccc(Cl)c(Cl)c3)C2=O)CC1 | inactive | 
7 | CC(C)(C)CC(C)(C)c1ccc(O)c(-n2nc3ccccc3n2)c1 | inactive | 
8 | C[C@@H]1C[C@H]2[C@@H]3CCC4=CC(=O)C=C[C@]4(C)[C@@]3(F)[C@@H](O)C[C@]2(C)[C@@]1(O)C(=O)COP(=O)(O)O | inactive | 
9 | CCc1nn(C2CCCCC2)c2cc(C3(C#N)CCC(C(=O)O)CC3)ccc12 (stereo not drawn) | inactive | 
10 | N#C[C@@H]1CC(F)(F)CN1C(=O)CNC1CC2CCC(C1)N2c1ncccn1 (stereo partly drawn) | inactive | 
11 | CCCCCCCCC(=O)O | inactive | 
12 | NC(=O)N(O)[C@@H]1C=C[C@H](Oc2cccc(Oc3ccc(F)cc3)c2)C1 | inactive | 
13 | CC(=O)CC(C)(C)O | inactive | 
14 | CCCCCCCCCCCCCC[N+](C)(C)C | inactive | 
15 | CC(=O)NC1(c2cccc(F)c2)CCN(CC[C@@]2(c3ccc(Cl)c(Cl)c3)CN(c3ccccc3)C(=O)CO2)CC1 | inactive | 
16 | CCCCCCCCCCCCc1ccccc1S(=O)(=O)O | inactive | 
17 | Cc1cc(CCN2CCN(c3nsc4ccccc34)CC2)cc2c1NC(=O)CC2(C)C | inactive | 
18 | CCCCCCC(=O)O | inactive | 

Row | Compound | outcome | AC50
19 | OC1CCC(C2CCCCC2)CC1 (stereo not drawn) | inactive | 
20 | Cc1ccc(S(=O)(=O)O)c(C)c1 | inactive | 
21 | NCC(F)(F)C(F)(F)C(F)(F)C(F)(F)C(F)(F)C(F)(F)C(F)(F)F | inactive | 
22 | O=[N+]([O-])c1ccc(O)cc1 | inactive | 
23 | CC(C)(C)c1cccc(C(C)(C)C)c1O |  | 188 µM (active)
24 | CCCCCCCC(=O)O | inactive | 
25 | CCCCC[C@H](O)CC(=O)CCc1ccc(O)c(OC)c1 | inactive | 
26 | CCc1ccc(CCOc2ccc(CC3SC(=O)NC3=O)cc2)nc1 (stereo not drawn) | inactive | 
27 | CC(O)C(=O)O (stereo not drawn) | inactive | 
28 | CC(C)CCCCCCOC(=O)CCCCC(=O)OCCCCCCC(C)C | inactive | 
29 | O=C1OC2(c3ccccc31)c1cc(Br)c(O)c(Br)c1Oc1c2cc(Br)c(O)c1Br | inactive | 
30 | COCC(C)O (stereo not drawn) | inactive | 
31 | CCCCCCCCCCCCCCCS(=O)(=O)Oc1ccccc1 | inactive | 
32 | Cc1cc(C)c(O)c(C)c1 | inactive | 
33 | C#C[C@]1(O)CC[C@H]2[C@@H]3CCC4=CC(=O)CC[C@@H]4[C@H]3CC[C@@]21C | inactive | 
34 | CC(C)(C)c1ccc(O)c(C(C)(C)C)c1 | inactive | 
35 | Oc1cccc(O)c1 | inactive | 
36 | CC[C@H](C)[C@@H](C(=O)O)n1sc2ccccc2c1=O | inactive | 

system: not listed separately; assay: ATG_E_Box_CIS: Attagene CIS-FACTORIAL HepG2 Assay for human Enhancer Box (E-box) (AID 2282936); conditions: HepG2 E-box cis-reporter transcription, actives raise or lower the signal
Procedure, shortened: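 E-box-driven reporter transcripts measured in transiently transfected HepG2 after 24 h exposure: RNA reverse-transcribed, PCR-amplified, fluorescently labelled, digested and resolved by capillary electrophoresis. Gain or loss relative to DMSO.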

Row | Compound | outcome | AC50
37 | CCCCC(CC)COC(=O)CCCCC(=O)OCc1ccccc1 (stereo not drawn) | inactive | 
38 | FC(F)(I)C(F)(F)C(F)(F)C(F)(F)C(F)(F)C(F)(F)I | inactive | 
39 | Cc1oc(-c2ccccc2)nc1CCOc1ccc(C[C@H](Nc2ccccc2C(=O)c2ccccc2)C(=O)O)cc1 | inactive | 
40 | CN1CCC[C@H]1c1cccnc1 | inactive | 
41 | COCC(C)OCC(C)O (stereo not drawn) | inactive | 
42 | CN1CCN(c2ccccc2/C=C2\SCCN(c3ccc(Cl)c(Cl)c3)C2=O)CC1 | inactive | 
43 | CC(C)(C)CC(C)(C)c1ccc(O)c(-n2nc3ccccc3n2)c1 | inactive | 
44 | C[C@@H]1C[C@H]2[C@@H]3CCC4=CC(=O)C=C[C@]4(C)[C@@]3(F)[C@@H](O)C[C@]2(C)[C@@]1(O)C(=O)COP(=O)(O)O | inactive | 
45 | CCc1nn(C2CCCCC2)c2cc(C3(C#N)CCC(C(=O)O)CC3)ccc12 (stereo not drawn) | inactive | 
46 | N#C[C@@H]1CC(F)(F)CN1C(=O)CNC1CC2CCC(C1)N2c1ncccn1 (stereo partly drawn) | inactive | 
47 | CCCCCCCCC(=O)O | inactive | 
48 | NC(=O)N(O)[C@@H]1C=C[C@H](Oc2cccc(Oc3ccc(F)cc3)c2)C1 | inactive | 
49 | CC(=O)CC(C)(C)O | inactive | 
50 | CCCCCCCCCCCCCC[N+](C)(C)C | inactive | 
51 | CC(=O)NC1(c2cccc(F)c2)CCN(CC[C@@]2(c3ccc(Cl)c(Cl)c3)CN(c3ccccc3)C(=O)CO2)CC1 | inactive | 
52 | CCCCCCCCCCCCc1ccccc1S(=O)(=O)O | inactive | 
53 | Cc1cc(CCN2CCN(c3nsc4ccccc34)CC2)cc2c1NC(=O)CC2(C)C | inactive | 
54 | CCCCCCC(=O)O | inactive | 

Row | Compound | outcome | AC50
55 | OC1CCC(C2CCCCC2)CC1 (stereo not drawn) | inactive | 
56 | Cc1ccc(S(=O)(=O)O)c(C)c1 | inactive | 
57 | NCC(F)(F)C(F)(F)C(F)(F)C(F)(F)C(F)(F)C(F)(F)C(F)(F)F | inactive | 
58 | O=[N+]([O-])c1ccc(O)cc1 | inactive | 
59 | CC(C)(C)c1cccc(C(C)(C)C)c1O | inactive | 
60 | CCCCCCCC(=O)O | inactive | 
61 | CCCCC[C@H](O)CC(=O)CCc1ccc(O)c(OC)c1 | inactive | 
62 | CCc1ccc(CCOc2ccc(CC3SC(=O)NC3=O)cc2)nc1 (stereo not drawn) | inactive | 
63 | CC(O)C(=O)O (stereo not drawn) | inactive | 
64 | CC(C)CCCCCCOC(=O)CCCCC(=O)OCCCCCCC(C)C | inactive | 
65 | O=C1OC2(c3ccccc31)c1cc(Br)c(O)c(Br)c1Oc1c2cc(Br)c(O)c1Br | inactive | 62.7 µM (active)
66 | COCC(C)O (stereo not drawn) | inactive | 
67 | CCCCCCCCCCCCCCCS(=O)(=O)Oc1ccccc1 | inactive | 
68 | Cc1cc(C)c(O)c(C)c1 | inactive | 
69 | C#C[C@]1(O)CC[C@H]2[C@@H]3CCC4=CC(=O)CC[C@@H]4[C@H]3CC[C@@]21C | inactive | 
70 | CC(C)(C)c1ccc(O)c(C(C)(C)C)c1 | inactive | 
71 | Oc1cccc(O)c1 | inactive | 
72 | CC[C@H](C)[C@@H](C(=O)O)n1sc2ccccc2c1=O | inactive | 
